# Data published in paper PMC7862700, “An all-to-all approach to the identification of sequence-specific readers for epigenetic DNA modifications on cytosine”.
# Experiments:
# Test in all cases: DAPPL (digital affinity profiling via proximity ligation, sequencing); 10 mM Tris-HCl pH 7.5, 50 mM NaCl, 1 mM DTT, 4% glycerol, room temperature, 30 min; GST-TFs on glutathione beads, 16-mer random dsDNA library, 0.1% formaldehyde crosslink after washing; high values mean tight binding
# Details in all cases: protein: recombinant; tags: N-terminal GST; dsDNA, one strand shown
# ELF4 = ELF4 (Homo sapiens, UniProt Q99607 1-663)
# Outline: (§1)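 Binding signal is defined as a hexamer's read frequency for one factor over its frequency for the tag-only sample. To obtain reads, GST-fused human transcription factors were expressed in yeast, captured on glutathione beads, barcoded with DNA and pooled with that sample. Pools met 200 nmole of a 16-mer random double-stranded DNA library in Tris/NaCl/DTT/glycerol buffer for 30 min at room temperature before washing, 0.1% formaldehyde crosslinking, proximity ligation (BsaI/T4 ligase, 1 h, 37 °C), PCR and Illumina NextSeq500 sequencing.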
# ETV2 = molecular target: T1, ETV2 (Homo sapiens, UniProt O00321 1-342)
# T1 sequence: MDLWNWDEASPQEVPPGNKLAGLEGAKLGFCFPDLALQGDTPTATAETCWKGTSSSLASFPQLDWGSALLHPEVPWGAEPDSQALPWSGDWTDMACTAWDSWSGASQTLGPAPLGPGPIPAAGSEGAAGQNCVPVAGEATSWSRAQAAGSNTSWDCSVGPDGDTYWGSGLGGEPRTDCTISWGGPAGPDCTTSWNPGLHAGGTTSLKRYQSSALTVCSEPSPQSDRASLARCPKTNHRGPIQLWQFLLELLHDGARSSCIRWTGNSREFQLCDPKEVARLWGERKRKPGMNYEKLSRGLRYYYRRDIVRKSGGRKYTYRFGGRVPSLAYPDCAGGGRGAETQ
# Outline: as §1
# ELF3 = molecular target: T2, ELF3 (Homo sapiens, UniProt P78545 1-371)
# T2 sequence: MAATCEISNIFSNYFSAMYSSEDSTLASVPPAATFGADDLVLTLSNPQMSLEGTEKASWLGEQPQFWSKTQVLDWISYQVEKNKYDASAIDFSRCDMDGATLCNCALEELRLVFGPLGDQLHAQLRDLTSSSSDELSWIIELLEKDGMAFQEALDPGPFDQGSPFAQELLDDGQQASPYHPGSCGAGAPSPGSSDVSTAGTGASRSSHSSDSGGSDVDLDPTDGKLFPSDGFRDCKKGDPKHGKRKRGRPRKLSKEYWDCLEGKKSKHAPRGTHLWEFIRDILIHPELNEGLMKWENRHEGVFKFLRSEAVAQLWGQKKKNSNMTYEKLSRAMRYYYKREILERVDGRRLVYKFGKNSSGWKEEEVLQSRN
# Outline: as §1
# ETV1 = ETV1 (Homo sapiens, UniProt P50549 1-477)
# Outline: as §1
# ERF = molecular target: T3, ERF (Homo sapiens, UniProt P50548 1-548)
# T3 sequence: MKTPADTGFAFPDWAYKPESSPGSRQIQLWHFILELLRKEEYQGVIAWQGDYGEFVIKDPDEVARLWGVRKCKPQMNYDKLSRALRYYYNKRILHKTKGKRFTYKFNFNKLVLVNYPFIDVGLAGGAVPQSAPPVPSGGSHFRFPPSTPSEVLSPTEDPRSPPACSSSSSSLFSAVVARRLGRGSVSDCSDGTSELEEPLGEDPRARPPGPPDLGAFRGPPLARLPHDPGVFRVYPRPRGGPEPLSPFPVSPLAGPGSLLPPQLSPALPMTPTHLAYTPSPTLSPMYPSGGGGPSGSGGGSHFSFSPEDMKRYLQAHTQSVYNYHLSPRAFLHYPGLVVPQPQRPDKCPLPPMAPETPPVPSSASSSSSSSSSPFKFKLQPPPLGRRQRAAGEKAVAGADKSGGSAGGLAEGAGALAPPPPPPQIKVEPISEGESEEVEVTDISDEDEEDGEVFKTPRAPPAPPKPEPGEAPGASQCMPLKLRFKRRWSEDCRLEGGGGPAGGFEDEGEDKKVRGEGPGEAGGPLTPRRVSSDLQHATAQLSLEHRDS
# Outline: as §1
# ETV3L = molecular target: T4, ETV3L (Homo sapiens, UniProt Q6ZN32 1-361)
# T4 sequence: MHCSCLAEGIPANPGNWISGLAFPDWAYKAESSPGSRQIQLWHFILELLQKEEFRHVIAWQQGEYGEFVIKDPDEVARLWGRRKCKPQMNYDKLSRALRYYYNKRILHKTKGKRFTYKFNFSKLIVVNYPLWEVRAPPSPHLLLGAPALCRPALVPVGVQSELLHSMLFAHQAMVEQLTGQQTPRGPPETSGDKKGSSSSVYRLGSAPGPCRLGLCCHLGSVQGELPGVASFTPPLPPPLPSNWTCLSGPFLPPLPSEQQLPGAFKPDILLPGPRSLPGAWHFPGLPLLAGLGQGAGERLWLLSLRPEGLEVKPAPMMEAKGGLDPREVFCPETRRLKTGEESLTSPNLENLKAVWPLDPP
# Outline: as §1
# ETS2 = molecular target: T5, ETS2 (Homo sapiens, UniProt P15036 1-469)
# T5 sequence: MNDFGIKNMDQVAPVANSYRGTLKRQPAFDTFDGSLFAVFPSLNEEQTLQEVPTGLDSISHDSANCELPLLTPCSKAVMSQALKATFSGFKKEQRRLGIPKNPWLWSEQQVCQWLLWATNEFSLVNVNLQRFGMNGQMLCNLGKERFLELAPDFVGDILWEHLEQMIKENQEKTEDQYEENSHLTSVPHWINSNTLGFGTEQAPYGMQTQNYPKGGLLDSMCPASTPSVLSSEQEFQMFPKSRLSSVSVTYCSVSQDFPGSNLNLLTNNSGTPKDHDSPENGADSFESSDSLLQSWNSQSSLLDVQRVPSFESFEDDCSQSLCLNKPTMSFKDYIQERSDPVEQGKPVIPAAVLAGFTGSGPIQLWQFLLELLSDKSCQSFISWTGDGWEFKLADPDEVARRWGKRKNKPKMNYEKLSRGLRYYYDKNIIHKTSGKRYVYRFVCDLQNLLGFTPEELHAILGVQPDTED
# Outline: as §1
# ETV7 = molecular target: T6, ETV7 (Homo sapiens, UniProt Q9Y603 1-341)
# T6 sequence: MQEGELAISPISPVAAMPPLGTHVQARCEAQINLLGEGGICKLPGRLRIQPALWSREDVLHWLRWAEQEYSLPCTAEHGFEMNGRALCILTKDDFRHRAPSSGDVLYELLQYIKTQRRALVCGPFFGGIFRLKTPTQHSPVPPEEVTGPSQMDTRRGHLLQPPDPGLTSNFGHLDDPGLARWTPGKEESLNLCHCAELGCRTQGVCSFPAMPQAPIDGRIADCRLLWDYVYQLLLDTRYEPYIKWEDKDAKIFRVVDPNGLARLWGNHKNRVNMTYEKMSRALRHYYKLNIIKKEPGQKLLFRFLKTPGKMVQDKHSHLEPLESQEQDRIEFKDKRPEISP
# Outline: as §1
# ETV3 = molecular target: T7, ETV3 (Homo sapiens, UniProt P41162-2 1-143)
# T7 sequence: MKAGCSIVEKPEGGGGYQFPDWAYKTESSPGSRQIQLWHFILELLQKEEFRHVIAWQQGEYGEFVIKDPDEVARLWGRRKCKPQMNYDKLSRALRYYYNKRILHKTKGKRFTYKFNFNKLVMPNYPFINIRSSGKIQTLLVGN
# Outline: as §1
# ETV6 = ETV6 (Homo sapiens, UniProt P41212 1-452)
# Outline: as §1
# Sequence of ETV6 (P41212 whole entry): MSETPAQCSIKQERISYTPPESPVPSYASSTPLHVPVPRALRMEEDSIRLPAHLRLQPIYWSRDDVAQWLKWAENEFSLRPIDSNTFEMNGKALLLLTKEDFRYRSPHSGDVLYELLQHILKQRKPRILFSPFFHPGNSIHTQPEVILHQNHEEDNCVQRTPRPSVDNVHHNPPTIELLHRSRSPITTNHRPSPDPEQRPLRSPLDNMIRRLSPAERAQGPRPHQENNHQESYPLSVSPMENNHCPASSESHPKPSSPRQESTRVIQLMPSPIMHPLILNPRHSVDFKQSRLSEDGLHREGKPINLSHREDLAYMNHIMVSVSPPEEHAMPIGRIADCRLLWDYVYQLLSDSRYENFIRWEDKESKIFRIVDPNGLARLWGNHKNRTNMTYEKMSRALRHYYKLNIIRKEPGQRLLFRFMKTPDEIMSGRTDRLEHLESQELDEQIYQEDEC
# Sequence of ETV1 (P50549 whole entry): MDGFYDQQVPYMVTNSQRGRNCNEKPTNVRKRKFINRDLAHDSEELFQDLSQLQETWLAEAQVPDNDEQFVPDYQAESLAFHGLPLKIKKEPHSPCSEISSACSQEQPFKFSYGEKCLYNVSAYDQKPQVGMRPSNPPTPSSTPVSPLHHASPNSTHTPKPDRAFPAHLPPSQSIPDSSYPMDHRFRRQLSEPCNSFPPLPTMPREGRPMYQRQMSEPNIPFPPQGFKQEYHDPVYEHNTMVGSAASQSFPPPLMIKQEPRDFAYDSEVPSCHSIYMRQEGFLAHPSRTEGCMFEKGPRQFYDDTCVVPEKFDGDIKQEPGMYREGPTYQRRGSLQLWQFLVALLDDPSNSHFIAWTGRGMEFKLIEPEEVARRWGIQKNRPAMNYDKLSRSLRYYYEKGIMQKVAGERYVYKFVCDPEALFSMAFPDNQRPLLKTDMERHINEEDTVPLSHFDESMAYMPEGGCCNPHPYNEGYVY
# Sequence of ELF4 (Q99607 whole entry, the tested form may be a part): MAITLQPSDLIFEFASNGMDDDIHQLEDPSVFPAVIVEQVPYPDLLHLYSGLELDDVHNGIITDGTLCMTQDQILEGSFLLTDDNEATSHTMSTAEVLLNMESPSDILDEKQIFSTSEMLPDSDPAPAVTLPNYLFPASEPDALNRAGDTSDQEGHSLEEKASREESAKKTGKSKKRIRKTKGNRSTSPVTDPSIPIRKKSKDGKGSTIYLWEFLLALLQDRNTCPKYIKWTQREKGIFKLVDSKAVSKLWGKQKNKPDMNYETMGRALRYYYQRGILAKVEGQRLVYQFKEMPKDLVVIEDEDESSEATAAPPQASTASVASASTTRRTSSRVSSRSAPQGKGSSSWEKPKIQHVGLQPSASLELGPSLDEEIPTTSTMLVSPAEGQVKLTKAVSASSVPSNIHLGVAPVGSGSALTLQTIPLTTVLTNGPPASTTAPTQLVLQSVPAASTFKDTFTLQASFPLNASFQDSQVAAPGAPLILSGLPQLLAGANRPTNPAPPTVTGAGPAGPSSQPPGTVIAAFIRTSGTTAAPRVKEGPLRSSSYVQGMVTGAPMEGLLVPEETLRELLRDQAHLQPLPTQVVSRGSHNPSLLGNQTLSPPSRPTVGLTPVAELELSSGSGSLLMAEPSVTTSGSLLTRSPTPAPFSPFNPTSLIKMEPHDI
sequence,measurement,setting,value
TATGTC,binding signal,ELF4,"1.14 fold enrichment (6-mer frequency, TF over GST control)"
same,binding signal,ETV2,"1.02 fold enrichment (6-mer frequency, TF over GST control)"
same,binding signal,ELF3,"1.06 fold enrichment (6-mer frequency, TF over GST control)"
same,binding signal,ETV1,"1.05 fold enrichment (6-mer frequency, TF over GST control)"
same,binding signal,ERF,"1.08 fold enrichment (6-mer frequency, TF over GST control)"
same,binding signal,ETV3L,"1.16 fold enrichment (6-mer frequency, TF over GST control)"
same,binding signal,ETS2,"1.13 fold enrichment (6-mer frequency, TF over GST control)"
same,binding signal,ETV7,"1.06 fold enrichment (6-mer frequency, TF over GST control)"
same,binding signal,ETV3,"1.13 fold enrichment (6-mer frequency, TF over GST control)"
same,binding signal,ETV6,"1.07 fold enrichment (6-mer frequency, TF over GST control)"
